Bioassay records from PubChem BioAssay.
Shown are actives, neighbours in structure and some others; about 4% of the full set was active somewhere.
HIF-2a block – HIF-2a reporter inhibitors, primary screen, luminescence, 786-0 RCC cells | 0.72% of 360,000 active | inhibition, % at 18.8 µM | AID 624352, 2012 | 786-0 RCC cells HIF-2a reporter, luciferase luminescence, overnight;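 active = inhibition of the luminescence signal of 40% or more relative to plate controls, in a single-dose primary screen at 18.75 µM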
KKLEB tox – cytotoxicity in KKLEB CF airway cells, primary screen, cytotoxicity control for CF NF-kB inhibitor project, cell-based, uHTS, fluorescence assay plates. KKLEB CF airway cells viability, ATPlite luminescence, overnight; active compounds read low; cells stimulated with P. aeruginosa culture filtrate. activity change (cytotoxicity), % at 5 µM. 0.36% of 360,000 active. AID 602141, 2011;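 active = corrected activity change at or below -50% at 5 µM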
Peg3 prom inh – Peg3 promoter-driven luciferase inhibitors, primary screen, cell-based, HeLa, luciferase luminescence. HeLa PEG-Prom luciferase reporter, overnight. inhibition, % at 20 µM. 1.7% of 360,000 active;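 active = inhibition of at least 50% at 20 µM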
TROY NFkB inh – inhibitors of TROY-driven NF-kB signaling, primary screen, Q293 LMP1-TROYcd cells, NF-kB luciferase, uHTS; 0.98% of 360,000 active; inhibition, % at 10 µM; Q293 LMP1-TROYcd NF-kB luciferase reporter, 4 h;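 active = compounds whose plate-normalised and pattern-corrected inhibition of the luciferase reporter signal at the single screening dose is 50% or more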
CF NFkB inh – inhibitors of PAF-induced NF-kB signaling, primary screen, cell-based, GFP fluorescence, uHTS | 0.86% of 360,000 active | inhibition, % at 5 µM | KKLEB NF-kB-GFP reporter, GFP fluorescence overnight;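 active = at least 50% inhibition at 5 µM, scaled per plate between neutral and stimulator controls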;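 note: PAF is a Pseudomonas aeruginosa culture filtrate used as stimulus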
TWEAK-Fn14 inh – inhibitors of TWEAK-Fn14 signaling, primary screen, luciferase reporter cells, uHTS; TWEAK-stimulated Fn14 reporter cells, luciferase luminescence, 8 h; inhibition, % at 10 µM; 2% of 360,000 active; AID 1159606, 2016; in the data active = inhibition above about 50%
Of the large screens only hits and unclear results are named; the others gave an inactive call.

CNS(=O)(=O)c1cc(O)c2c(S(=O)(=O)NC)cccc2c1	none
O=C(O)c1cc(N=Nc2c(O)ccc3ccccc23)cc(C(=O)O)c1	none
CCc1cc2c(N3CCN(c4ccccc4)CC3)ncnc2s1	TWEAK-Fn14 inh 61
Cc1nc(-c2ccccc2)sc1C(=O)CSc1ccc(Br)cc1	none
Cc1nc2ccccc2n1CC(=O)NCCN1CCOCC1	none
COc1ccc(NC(=O)CSc2nnc(C3CC3)n2-c2ccccc2)cc1	none
C#CCOCCOCCOCCNc1nc(N2CCN(C(=O)CCCCCCCCCCNC(=O)Cn3cc(C[C@@H](C)O)nn3)CC2)nc(N2CCN(C(=O)CCCCCCCCCCNC(=O)[C@@H]([C@H](C)CC)n3cc(CCCCCN)nn3)CC2)n1	Peg3 prom inh 101.2, TROY NFkB inh 68.5
CC(C)(C)OC(=O)C(C(=O)OC(C)(C)C)c1ccc(Cl)nn1	none
Cc1ccc(C(=O)Nc2nnc(-c3ccncc3)o2)cc1	none
Cc1cccc(NS(=O)(=O)c2ccc(NC(=O)CN(c3cc([N+](=O)[O-])ccc3C)S(C)(=O)=O)cc2)c1	Peg3 prom inh 59.0
O=C(CN1CCOCC1)N/N=C/c1c(O)ccc2ccccc12	none
C=CCOCCN(CCOCC=C)C1=NS(=O)(=O)c2ccccc21	none
Cc1ccccc1NC(=O)Nc1nc(C(N)c2ccccc2)cs1 (stereo not given)	none
Cc1ccc(C(=O)N/C(=C\c2ccc(-c3cccc([N+](=O)[O-])c3)o2)C(=O)NCCCN2CCOCC2)cc1	Peg3 prom inh 93.7
O=C(Nc1cccc([N+](=O)[O-])c1)C1C2/C=C\CCCCC21 (stereo not given)	none
Cc1ccnc(NC(=O)/C=C/c2cccs2)c1	TWEAK-Fn14 inh 53
CNC(=O)OCc1cccc(COC(=O)NC)n1	none
Cc1ccc(NS(=O)(=O)c2cccc([N+](=O)[O-])c2)nc1	none
Cc1csc(NC(=O)c2cc3c(s2)CCCCC3)n1	KKLEB tox -63.1, Peg3 prom inh 57.7, TROY NFkB inh 76.6, TWEAK-Fn14 inh 94.6
Cc1ccc(NC(=O)CSc2nc3ccccc3c3nc(CCn4cncc4C)nn23)c(C)c1	Peg3 prom inh 96
Cc1cc(Oc2nc3c(C)cccn3c(=O)c2/C=C(\C#N)S(=O)(=O)c2ccccc2)ccc1Cl	Peg3 prom inh 68
O=C(CSc1ncccn1)N1CCCCCC1	none
CC12CCC(=O)C=C1C(F)CC1C2C(O)CC2(C)C1CCC2(O)C(=O)CO (stereo not given)	CF NFkB inh 76
CCN(Cc1ccccc1)S(=O)(=O)c1cc(C(=O)NCCCN(C)C)ccc1OC	none
COc1ccccc1N1CCN(C(=O)C2CCCN(S(=O)(=O)c3ccc(C)cc3)C2)CC1 (stereo not given)	none
Cc1ccc(C(=O)CSc2nc3cccnc3n2C)cc1	none
N=c1n(Cc2ccc(Cl)cc2)c2ccccc2n1CC(O)COc1ccccc1 (stereo not given)	Peg3 prom inh 101
Cc1cc(NC(=O)c2ccc3c(c2)OCO3)no1	none
C(=C\c1ccccc1)/CN1CCN(C(c2cc3ccccc3o2)c2nnnn2-c2ccc3c(c2)OCCO3)CC1 (stereo not given)	TWEAK-Fn14 inh 69
CCC1(C)Cc2ccccc2-c2nc(SCC(N)=O)[nH]c(=O)c21 (stereo not given)	TROY NFkB inh 53
CN1CCC[C@@H]1CCNC(=O)c1cccc2c1C(=O)c1ccc(N3CCCC3)cc1S2(=O)=O	none
Cc1cc(Cl)ccc1OC(C)C(=O)N1CCCN(C(=O)C(C)Oc2ccc(Cl)cc2C)CC1 (stereo not given)	TWEAK-Fn14 inh 62.6
CC(=O)Nc1ccccc1N(CC(O)Cn1c2ccccc2c2ccccc21)S(=O)(=O)c1ccc(C)cc1 (stereo not given)	TWEAK-Fn14 inh 53
COc1ccc(CC(=O)Nc2ccc(-c3noc(-c4ccc(Cl)cc4)n3)cc2)cc1	KKLEB tox -54.8, Peg3 prom inh 57.2
